A selection: hits, their analogues and other compounds. The true share with any hit is near 32%.
CYP2C9 inh: human CYP2C9 inhibition | P11712 | CYP2C9 Supersomes, luciferin-H conversion, luminescence | inhibition, % at 5 µM | actives 20% (n = 96,000) | AID 777;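 active means blocking of liver enzyme CYP2C9 beyond about 50% at 5 µM, limit read from the data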
Target sequence (P11712 whole entry, looked up): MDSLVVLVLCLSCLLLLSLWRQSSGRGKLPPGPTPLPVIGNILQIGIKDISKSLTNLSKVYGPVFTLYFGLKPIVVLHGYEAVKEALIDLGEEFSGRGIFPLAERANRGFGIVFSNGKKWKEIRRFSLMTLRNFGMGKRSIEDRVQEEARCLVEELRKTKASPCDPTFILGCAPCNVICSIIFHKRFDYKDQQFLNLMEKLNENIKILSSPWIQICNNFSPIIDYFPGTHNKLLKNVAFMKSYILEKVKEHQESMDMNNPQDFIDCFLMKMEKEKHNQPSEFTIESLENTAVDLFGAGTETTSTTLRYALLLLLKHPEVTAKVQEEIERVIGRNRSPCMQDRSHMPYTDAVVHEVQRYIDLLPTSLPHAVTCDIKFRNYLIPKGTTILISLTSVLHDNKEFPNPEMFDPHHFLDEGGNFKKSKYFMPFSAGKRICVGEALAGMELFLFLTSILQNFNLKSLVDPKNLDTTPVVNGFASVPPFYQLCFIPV
CYP2C19 inh: human CYP2C19 inhibition; CYP2C19 Supersomes, luciferin-H EGE luminescence, 30 min; inhibition, % at 5 µM; actives 21% (n = 96,000); AID 778;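 active means CYP2C19 inhibition above a set limit at 5 µM in the primary screen, cut at about 50% in these data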;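 further: plate controls were negative control wells for no effect and 2.5 mM tranylcypromine positive control for full effect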
CYP2C9 act: increases human cytochrome P450 2C9 activity; activation factor at 5 µM; P11712; actives 1.4% (n = 96,000); recombinant CYP2C9, luciferin-H conversion, luminescence; stronger effect = higher value; factor 1 = untreated enzyme, 0 = blocked; AID 1024;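 active means activation factor of 2 or more for CYP2C9 at a 5 µM dose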;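 further: 0 = sulfaphenazole-blocked wells and 1 = vehicle-only wells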
PostGolgi yeast: growth inhibition of a yeast mutant, post-Golgi transport screen. post-Golgi transport phenotypic cell assay. inhibition, % at 10 µM. actives 0.9% (n = 98,000);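 further: yeast cells grown in 1536-well plates; yeast grown about 18 h at 30C before absorbance read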
CYP2C19 act: activators of human cytochrome P450 2C19. 96,000 tested, under 10 active. recombinant CYP2C19, luciferin-H EGE luminescence; stronger effect = higher value; 0 = fully inhibited enzyme, 1 = untreated enzyme. activation factor at 5 µM. AID 1025;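 active means activation factor of at least 2 at 5 µM in the primary screen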;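 further: 0 = wells with 2.5 mM tranylcypromine and 1 = vehicle-only wells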
PostGolgi ctrl: growth of the yeast control strain, post-Golgi counter-screen; inhibition, % at 10 µM; actives 5% (n = 98,000); efflux-deficient yeast background strain, growth absorbance A615, 16 h; AID 738
* = called active by the depositor; . = no result shown. Unless noted, no stated cut-off is given here; in the data, active means inhibition above about 30%; inactive means the rest.

SMILES | CYP2C9 inh | CYP2C19 inh | CYP2C9 act | PostGolgi yeast | CYP2C19 act | PostGolgi ctrl
Cc1ccc(/C=C/C2=NN(Cc3ccccc3)C(=O)CC2)cc1 | 2 | 37 | 1 | 12 | 0.6 | 12
COc1cccc(NC(=O)N2CCCC2C(=O)Nc2ccc3c(c2)OCO3)c1 (centres undefined) | . | . | . | 2 | . | 9
CCCCN=C(C)c1c(O)c2ccccc2oc1=O | 56* | 85* | 0.4 | -13 | 0.2 | -9
Cc1ccccc1NC(=O)c1cccc2nc3ccccc3nc12 | 12 | 4 | 0.9 | 24 | 1 | 18
CCOc1ccc2[nH]c(=O)c(CN(Cc3ccccc3)C(=O)N3CCCC3)cc2c1 | 11 | 12 | 0.9 | -10 | 0.9 | -3
O=C1CC2(CCCCC2)Oc2ccc(O)cc21 | 16 | 60* | 0.8 | 1 | 0.4 | 6
COc1ccc(C(=O)Nn2cnnc2)cc1 | 8 | 18 | 0.9 | 8 | 0.8 | -7
CCCSc1oc(-c2ccco2)nc1S(=O)(=O)c1ccccc1 | -24 | 90* | 1.2 | 15 | 0.1 | 33*
CCN1CCN(C(c2cccs2)C(C)NC(=O)NC2CCCCC2)CC1 (centres undefined) | 6 | -2 | 0.9 | 1 | 1 | 7
Cc1ccc(S(=O)(=O)CC(=O)Nc2nc(-c3ccccc3)cs2)cc1 | 97* | 85* | 0 | -13 | 0.2 | 63*
CS(=O)(=O)N(CC(=O)Nc1cc(Cl)ccc1Cl)c1ccccc1Cl | 77* | 96* | 0.2 | -4 | 0 | 11
C=CCNc1cc(C)oc(=O)c1C(=O)CCC | -26 | -2 | 1.3 | -3 | 1 | 8
CCOC(=O)C1CCN(C(=O)COc2ccc(S(=O)(=O)NC(C)(C)C)cc2)CC1 | 19 | 2 | 0.8 | -12 | 1 | 1
CC1=C(C(=O)OCC2CCCO2)C(c2ccc(C)o2)C2=C(CC(c3ccc(F)cc3)CC2=O)N1 (centres undefined) | 19 | 16 | 0.8 | -8 | 0.8 | -4
O=[n+]1cc(-c2ccccc2)n([O-])c2c1CCC2 | -19 | -17 | 1.2 | 14 | 1.2 | 5
CCCc1noc2c1/C(=N\O)CC(CC(C)SCC)C2 (centres undefined) | 98* | 73* | 0 | 4 | 0.3 | 13
Nc1ccccc1-c1nc2ccccc2[nH]1 | 56* | 47 | 0.4 | -1 | 0.5 | 19
CCOC(=O)N1CCN(S(=O)(=O)c2ccc(C(=O)Nc3nc4ccc(F)cc4s3)cc2)CC1 | 64* | 22 | 0.4 | -2 | 0.8 | -7
Cc1nn(-c2ccc(F)cc2)c2sc(C(=O)N3CCCCCC3)cc12 | 68* | 68* | 0.3 | -7 | 0.3 | 31*
COc1ccc(C(=O)CC2OC(=O)c3c2ccc(OC)c3OC)cc1 (centres undefined) | 34 | 80* | 0.7 | -2 | 0.2 | 5
CCCCn1c(NC(=O)c2ccccc2)nc2ccccc21 | 73* | 61* | 0.3 | 1 | 0.4 | 23
CCOC(=O)C1CCN(CC(=O)Nc2c(C(=O)OC)[nH]c3cccc(Cl)c23)CC1 | 19 | 23 | 0.8 | 23 | 0.8 | 2
O=c1c2c3c(sc2ncn1Cc1ccc(F)cc1)CCC3 | 78* | 81* | 0.2 | -7 | 0.2 | 2
COC(=O)CN(c1ccc(F)cc1)S(=O)(=O)c1ccc2c(c1)OCCO2 | 54* | 47 | 0.5 | 3 | 0.5 | 5
O=C(CSCc1ccc(Cl)cc1)NCC1CCCO1 (centres undefined) | 11 | 32 | 0.9 | 16 | 0.7 | -5
SMILES | CYP2C9 inh | CYP2C19 inh | CYP2C9 act | PostGolgi yeast | CYP2C19 act | PostGolgi ctrl
CC1CCN(CC(O)COCCC23CC4CC(CC(C4)C2)C3)CC1 (centres undefined) | -7 | 32 | 1.1 | 13 | 0.7 | 20
Cc1ccc(C(C(=O)NC2CCCCC2)N(C(=O)Cc2c[nH]c3ccccc23)c2ccccc2)o1 (centres undefined) | 66* | 45 | 0.3 | -5 | 0.6 | 13
CCS(=O)(=O)N1CCCC(C(=O)NC2CCCC2)C1 (centres undefined) | 5 | 21 | 0.9 | -15 | 0.8 | -8
COc1ccc(NC(=O)CCC2CCCC2)cc1OC | 28 | 95* | 0.7 | 10 | 0.1 | 13
COc1ccc(CCNC(=O)c2nnn(-c3cccc(C)c3)c2N)cc1OC | 68* | 8 | 0.3 | 4 | 0.9 | 3
O=C(OCC(=O)N1CCCc2ccccc21)c1ccc(Br)o1 | 51* | 85* | 0.5 | -2 | 0.1 | 8
Cc1ccc(Cl)c(OCC(=O)Nc2ccc3c(c2)OCCO3)c1 | -12 | 1 | 1.1 | 1 | 1 | 1
CCn1c(Cc2ccc(OC)cc2)nnc1SCC(=O)NC1CCCCC1 | 11 | 7 | 0.9 | 7 | 0.9 | 31*
CCc1ccc(Cn2nnc(C(=O)Nc3ccc(OC)cc3OC)c2N)cc1 | -238 | -8 | 3.4* | -5 | 1.1 | 7
Cc1coc(C)c1C(=O)CC1(O)C(=O)N(Cc2ccccc2)c2ccccc21 (centres undefined) | 39 | 98* | 0.6 | -3 | 0 | 29
CCCCNc1ncnc2c1cnn2-c1ccc(C)cc1C | 29 | 26 | 0.7 | -14 | 0.7 | 21
Cc1ccc(-n2c(SCC(=O)N3CCCC3)nc3c(c2=O)SCC3)cc1 | -2 | -16 | 1 | 3 | 1.2 | 20
COCCOCCOCCC(=O)NC1CC2CCC1(C)C2(C)C (centres undefined) | 35 | 25 | 0.6 | -9 | 0.7 | 10
O=C(Nc1ccc(S(=O)(=O)N2CCCCCC2)cc1)c1ccc(Br)o1 | 45 | 25 | 0.6 | -1 | 0.8 | 13
S=C(NCc1ccccn1)Nc1ccc(Cl)c(Cl)c1 | 25 | 51* | 0.8 | -1 | 0.5 | 21
Cc1ccc(C)c(N(CC(=O)NC2CCCC2)C(=O)c2cc3cc4cc(C)ccc4nc3s2)c1 | 1 | -12 | 1 | 1 | 1.1 | -5
O=C(NC(Cc1ccccc1)c1ccc2c(c1)OCCCO2)c1ccccc1F (centres undefined) | 83* | 77* | 0.2 | 4 | 0.2 | 9
CSc1ccc(CNc2ccccc2)cc1 | 9 | 92* | 0.9 | 6 | 0.1 | 2
COc1ccc(N2C(C)=CS/C2=C(/C#N)c2nnc(N3CCOCC3)n2-c2ccccc2)cc1 | 16 | 17 | 0.8 | -8 | 0.8 | 29

Screening results (PubChem BioAssay)
